Measured values taken from PubChem BioAssay (NCATS).
Results filed as inconclusive are left out. Active and inactive are the calls of the source. Calls come from the whole dose curve; as a rule, active = well fitted curve in the direction sought with a large enough effect; inconclusive = small, poorly fitted or top-dose-only effect, or another doubt; inactive = no such curve, though single readings can be large; an effect the other way counts as inactive or inconclusive.

What was measured:
[1] = tested on: Zika virus NS2B-NS3 protease (linked construct); assay: Primary screen NINDS Rhodamine qHTS for Zika virus inhibitors (AID 1347160); note: nearly all actives have a fitted effect of over 55% in size; note: potency is the fitted concentration of half-maximal effect
In short: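 Each compound, titrated, sat 15 min with 25 nM linked protease before 1.5 microM Rhodamine110 substrate went in. Fluorescence gain over the next 15 min, in pH 8.0 Tris with Tween 20, gave Hill-fitted curves.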

[2] = biological target: Calcium and integrin-binding protein 1 (Homo sapiens) (UniProt Q99828); assay: Primary qHTS for Identification of Calcium Integrin Binding Protein 1 (CIB1) Competitor (AID 1508620);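 note: GST tagged CIB1 binding a fluorescein labelled alphaIIb integrin peptide tracer; top concentration of the series differs between compounds; % is set by controls: 0 for no effect and ±100 for the full control effect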
In short: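 Fluorescence polarization competition: CIB1-GST (1 uM final) preincubated with compound 15 min at room temperature, then FITC-labeled alphaIIb peptide (100 nM final) added for another 15 min. Polarization read at Ex 480/Em 540.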

[3] = biological target: Glutathione peroxidase 1 (Homo sapiens) (UniProt P07203); assay: Primary qHTS Assay for Inhibitors of Recombinant Selenoprotein Glutathione Peroxidase 1 (GPX1) (AID 1845191); note: % is set by controls: 0 for no effect and ±100 for the full control effect; nearly all actives have a fitted effect of over 65% in size
In short: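 GPX1 10 nM, GR 100 nM, GSH 1 mM, NADPH 0.5 mM, CHP 0.5 mM (final). 30-min cpd preincubation, RT. Ex340/Em450 read t=0, t=15 min.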

[4] = biological target: Phospholipid hydroperoxide glutathione peroxidase GPX4 (Homo sapiens) (UniProt P36969); assay: Primary qHTS Assay for Inhibitors of Recombinant Selenoprotein Glutathione Peroxidase 4 (GPX4) (AID 1845192); note: nearly all actives have a fitted effect of over 65% in size
In short: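 qHTS, GR-coupled: GPX4 200 nM + cpd 30 min RT → GSH 1 mM, NADPH 0.5 mM, GR 100 nM → CHP 0.5 mM start; fluor 340/450 at t0 and t15 min; no-enzyme wells as control.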

[5] = biological target: Luciferin 4-monooxygenase (Photinus pyralis) (UniProt P08659); assay: Primary firefly luciferase (FLuc) qHTS assay for identification of artifact compounds. (AID 1845220); settings: outcome: dose series up to 54.1 µM unless noted; note: nearly all actives have a fitted effect of over 60% in size
In short: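 Reaction readout was CCD-imaged luminescence, taken 5 min after adding 10 nM purified firefly enzyme to compound-treated wells holding 10 uM luciferin and ATP in pH 7.6 buffer.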

[6] = Primary fluorescence-based thiol-reactive (MSTI) qHTS assay for identification of artifact compounds. (AID 1845221); note: nearly all actives have a fitted effect of over 65% in size; note: potency is the fitted concentration of half-maximal effect
In short: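 One-hour, room-temperature, dark incubation of compound with 4 uM MSTI in PBS (pH 7.4, 2% DMSO) precedes a fluorescence read at 525 nm excitation, 598 nm emission; Hill-equation fitting yields concentration-response values.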

[7] = tested on: Nanoluciferase (engineered Oplophorus gracilirostris luciferase); assay: Primary Nanoluciferase (NLuc) qHTS assay for identification of artifact compounds. (AID 1845222);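 note: NLuc secreted into diluted conditioned medium of S16 cells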
In short: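 Concentration-response data were obtained by luminescence after 5 min with Nano-Glo substrate at 1:100. The enzyme was diluted S16 NLuc-expressing cell medium, preincubated with compound for 15 min at RT. Curves were fitted with a 4-parameter Hill model.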

[8] = Primary redox qHTS assay for identification of artifact compounds. (AID 1845223);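 note: 0% = DMSO and 100% = reference compound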
In short: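 Redox-cycling detection via DTT (250 uM final) oxidation coupled to Amplex Red (25 uM)/HRP (250 mU/mL) in HBSS. 15 min preincubation plus 30 min after DTT, room temperature. Ex/Em 525/598 nm; 4-parameter Hill fit against DMSO and 10 uM DA3003.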

CRL-7250 = normal cell line; assay: Cytotoxic Profiling of Annotated Libraries Using Quantitative High-Throughput Screening (AID 1296008); settings: Five cell lines viability, CellTiter-Glo ATP luminescence, 48-72 h; max response: stronger effect = lower value; note: nearly all actives have a fitted effect of over 60% in size; note: potency is the fitted concentration of half-maximal effect; for max response: % is set by controls: 0 for no effect and ±100 for the full control effect
In short: (§1)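 Compounds were pin-transferred onto cells and incubated 48 or 72 hr at 37 degree Celsius, 95% humidity. CellTiter-Glo was added, plates sat 10 min at room temperature, then ATP-coupled luminescence was imaged as the viability read-out.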

NIH3T3 = assay: as above; settings: Five cell lines viability, CellTiter-Glo ATP luminescence, 48-72 h; max response: stronger effect = lower value
In short: as §1

C33A = assay: Primary qHTS to identify gynecologic anti-cancer compounds using libraries of approved drugs and bioactive compounds (AID 1345084); settings: Gynecologic cancer cell panel viability, ATPlite luminescence, 48 h; series mostly up to 57.5 µM; note: nearly all actives have a fitted effect of over 55% in size; note: potency is the fitted concentration of half-maximal effect
In short: (§2)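 In this quantitative HTS, cell killing is estimated from loss of ATP-dependent luciferase light. Cells see five compound concentrations over a 48 h exposure.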

CAOV3 = assay: as above; settings: Gynecologic cancer cell panel viability, ATPlite luminescence, 48 h; series mostly up to 57.5 µM
In short: as §2

CASKI = assay: as above; settings: Gynecologic cancer cell panel viability, ATPlite luminescence, 48 h; series mostly up to 57.5 µM
In short: as §2

Es-2 = assay: as above; settings: Gynecologic cancer cell panel viability, ATPlite luminescence, 48 h; series mostly up to 57.5 µM
In short: as §2

Hek293T = assay: as above; settings: Gynecologic cancer cell panel viability, ATPlite luminescence, 48 h, control line for the selectivity index; series mostly up to 57.5 µM
In short: as §2

OV90 = assay: as above; settings: Gynecologic cancer cell panel viability, ATPlite luminescence, 48 h; series mostly up to 57.5 µM
In short: as §2

PA-1 = assay: as above; settings: Gynecologic cancer cell panel viability, ATPlite luminescence, 48 h; series mostly up to 57.5 µM
In short: as §2

Tov-21-G = assay: as above; settings: Gynecologic cancer cell panel viability, ATPlite luminescence, 48 h; series mostly up to 57.5 µM
In short: as §2

Tov112D = assay: as above; settings: Gynecologic cancer cell panel viability, ATPlite luminescence, 48 h; series mostly up to 57.5 µM
In short: as §2

JEG-3 = assay: as above; settings: Gynecologic cancer cell panel viability, ATPlite luminescence, 48 h; series mostly up to 57.5 µM
In short: as §2

Sequence of Calcium and integrin-binding protein 1 (Homo sapiens) (Q99828 whole entry, looked up): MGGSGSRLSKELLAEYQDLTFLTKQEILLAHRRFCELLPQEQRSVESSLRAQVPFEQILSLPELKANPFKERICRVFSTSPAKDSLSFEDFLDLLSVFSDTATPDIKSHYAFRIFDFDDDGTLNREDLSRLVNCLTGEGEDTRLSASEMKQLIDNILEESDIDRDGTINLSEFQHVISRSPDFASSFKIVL
Sequence of Glutathione peroxidase 1 (Homo sapiens) (P07203 whole entry, looked up): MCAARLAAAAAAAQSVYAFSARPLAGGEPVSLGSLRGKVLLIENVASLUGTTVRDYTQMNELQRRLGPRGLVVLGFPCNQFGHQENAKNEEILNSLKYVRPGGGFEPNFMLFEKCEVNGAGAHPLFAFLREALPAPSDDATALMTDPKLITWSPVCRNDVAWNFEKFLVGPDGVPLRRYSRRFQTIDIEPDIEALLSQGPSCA
Sequence of Phospholipid hydroperoxide glutathione peroxidase GPX4 (Homo sapiens) (P36969 whole entry, looked up): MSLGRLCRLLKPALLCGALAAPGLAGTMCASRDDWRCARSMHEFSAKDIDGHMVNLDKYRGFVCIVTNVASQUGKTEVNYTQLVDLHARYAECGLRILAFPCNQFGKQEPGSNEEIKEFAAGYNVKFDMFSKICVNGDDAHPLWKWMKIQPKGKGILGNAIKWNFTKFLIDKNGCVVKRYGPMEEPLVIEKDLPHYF

CO[C@H]1C[C@H](O[C@H]2CC[C@]3(CO)[C@H]4CC[C@]5(C)[C@@H](C6=CC(=O)OC6)CC[C@]5(O)[C@@H]4CC[C@]3(O)C2)O[C@H](C)[C@H]1O
active: Potency (CRL-7250) 0.0709 µM | Potency (C33A) 0.0891 µM | Potency (CAOV3) 0.355 µM | Potency (CASKI) 0.891 µM | Potency (Es-2) 0.199 µM | Potency (Hek293T) 0.224 µM | Potency (OV90) 1 µM | Potency (PA-1) 0.112 µM | Potency (Tov-21-G) 0.141 µM | Potency (Tov112D) 0.0316 µM
inactive: Potency [1] | Potency [2] | Potency [3] | Potency [4] | outcome [5] | Potency [6] | Potency [7] | Potency [8] | max response (NIH3T3) 1.22%

C/C=C(\C)C(=O)O[C@H]1CC2C(=C1C)[C@H]1OC(=O)[C@](C)(O)[C@]1(O)[C@H](OC(=O)CCC)C[C@@]2(C)OC(C)=O (stereo not given in full)
inactive: Potency [1] | Potency [2] | Potency [3] | Potency [4] | outcome [5] inactive [at 25.7 µM] | Potency [6] | Potency [7] | Potency [8] | Potency (Hek293T)
active: Potency (CRL-7250) 2.24 µM | Potency (NIH3T3) 4.47 µM | Potency (PA-1) 5.01 µM | Potency (Tov112D) 5.01 µM

COc1cccc(NCC(F)Cn2c3ccc(Br)cc3c3cc(Br)ccc32)c1 (stereo not given)
inactive: Potency [1] | Potency [2] | Potency [3] | Potency [4] | outcome [5] | Potency [6] | Potency [7] | Potency [8] | Potency (OV90)
active: Potency (NIH3T3) 20.6 µM | Potency (CASKI) 7.94 µM | Potency (PA-1) 20 µM | Potency (Tov112D) 10 µM

C[C@]12CC[C@H](O)CC1=CC[C@@H]1C2CC[C@]2(C)[C@@H](C3=CC(=O)OC3)CC[C@]12O (stereo not given in full)
inactive: Potency [1] | Potency [2] | Potency [3] | outcome [5] | Potency [6] | Potency [7] | Potency [8] | max response (NIH3T3) -1.39% | Potency (CASKI)
active: Potency (CRL-7250) 5.08 µM | Potency (Es-2) 11.2 µM | Potency (Tov-21-G) 10 µM | Potency (Tov112D) 7.08 µM

CC/C=C/C=C/C1(C)OC(OC)=C(C(=O)C2C(C)C(=O)c3cc(OC)c(O)c(O)c3C2(C)O)C1=O (stereo not given)
active: Potency [1] 10 µM | Potency [6] 1.3 µM
inactive: Potency [2] | Potency [3] | Potency [4] | outcome [5] inactive [at 25.7 µM] | Potency [7] | Potency [8] | max response (CRL-7250) -16.8% | Potency (C33A) | Potency (CAOV3) | Potency (CASKI) | Potency (Hek293T) | Potency (JEG-3) | Potency (OV90) | Potency (Tov112D)

C[C@]12CC[C@H](O[C@@H]3O[C@H](CO)[C@@H](O)[C@H](O)[C@H]3O)CC1=CC[C@@H]1C2CC[C@]2(C)[C@@H](C3=CC(=O)OC3)CC[C@]12O (stereo not given in full)
inactive: Potency [1] | Potency [2] | Potency [3] | Potency [4] | outcome [5] inactive [at 25.7 µM] | Potency [6] | Potency [7] | Potency [8] | max response (NIH3T3) 0.891% | Potency (JEG-3) | Potency (OV90)
active: Potency (CRL-7250) 3.43 µM | Potency (Es-2) 10 µM | Potency (Tov-21-G) 6.31 µM | Potency (Tov112D) 3.16 µM

COC1CC(OC2CCC3(C=O)C(CCC4C3CCC3(C)C(C5=CC(=O)OC5)CCC43O)C2)OC(C)C1O (stereo not given)
inactive: Potency [2] | Potency [3] | Potency [4] | outcome [5] inactive [at 25.7 µM] | Potency [7] | max response (NIH3T3) 0.727%
active: Potency (C33A) 0.141 µM | Potency (CAOV3) 0.316 µM | Potency (CASKI) 1 µM | Potency (Es-2) 0.251 µM | Potency (Hek293T) 0.251 µM | Potency (JEG-3) 0.631 µM | Potency (OV90) 1 µM | Potency (PA-1) 0.199 µM | Potency (Tov-21-G) 0.178 µM | Potency (Tov112D) 0.1 µM

CN1CN(c2ccccc2)C2(CCN(CCCC(=O)c3ccc(F)cc3)CC2)C1=O
inactive: Potency [1] | Potency [2] | Potency [3] | outcome [5] | Potency [6] | Potency [7] | Potency [8] | Potency (CAOV3) | Potency (CASKI) | Potency (Es-2) | Potency (Hek293T) | Potency (JEG-3) | Potency (PA-1) | Potency (Tov-21-G) | Potency (Tov112D)
